Measured values reported in PubChem BioAssay AID2314 (National Center for Advancing Translational Sciences (NCATS), 2010).
Several values for one entry are separate records, joined by “and”; a condition that tells them apart may be missing. Equal entries are not always repeated. In all, about 300,000 compounds went through this assay and about 37,000 (12%) were called active. The sample as a whole holds a higher share of actives than the screen did. A number with no mark means an inactive call. Cut-off read from the data, not from the text of the source: active = max response mostly above about 13% (no sharp cut-off); inactive = mostly below about 14%.

experiment: Cycloheximide Counterscreen for Small Molecule Inhibitors of Shiga Toxin; settings: cell reporter, cycloheximide protein synthesis inhibition counterscreen; active compounds read high; note: read at 38.3 µM for the half of the compounds with a filed dose; 0% is about no effect

SMILES	max response
COCC(C)n1c(C)cc(C(=O)COc2ccc(C)nc2[N+](=O)[O-])c1C (stereo not drawn)	8.12%
O=C(C(=O)N1CCc2ccccc2C1)N1CCc2ccccc2C1	-2.04%
COc1cccc(C2c3[nH]c4ccccc4c3CCN2Cc2cccc(C)n2)c1 (stereo not drawn)	-0.212%
CCCC(=O)Nc1nnc(-c2ccccc2)o1	-3.55%
CCn1nc(C)c(CNC(=O)C2CCC(=O)N(Cc3cccc(F)c3)C2)c1C (stereo not drawn)	-0.425%
O=C(CSC(=S)N1CCCCC1)c1c(F)cccc1F	42.5% (active)
Cc1ccc(-c2csc(-c3cc(C)on3)n2)cc1	17% (active)
O=C(CSc1cccc2cccnc12)N/N=C/c1cccnc1	31.6%
Cc1nc(N2CCOCC2)sc1C(=O)NN	-3.93%
CC(C)NS(=O)(=O)c1ccc(OCC(=O)Nc2ccc3c(c2)OCCO3)cc1	2.4%
CC(C)c1ccc(NC(=O)Cn2ncc3ccccc32)cc1	29% (active)
CC1(C)CC(=O)C/C(=N\NC(=O)c2cccs2)C1	1.56%
O=C(Nc1ccccc1)N1CCN(C(=O)Nc2ccccc2)CC1	-0.439%
CCC(=O)Nc1ccc(S(=O)(=O)Nc2c(NC)c3ccccc3oc2=O)cc1	11%
CCOc1ccc(NC(=O)CCCCCN2C(=O)[C@@H]3Cc4ccccc4CN3C2=O)cc1	6.74%
CNC(=O)c1csc(Cc2c(Cl)sc3ccc(Cl)cc23)n1	-2.08%
CC(C)Oc1ccc(C(CC(=O)N2CCOCC2)C(C)C)cc1 (stereo not drawn)	0.501%
C/C(=N\NC(=O)Cc1ccc(F)cc1)c1ccc(F)cc1	-1.95%
Cc1ccc2nc(-c3ccc(NC(=O)CN(C)S(=O)(=O)c4ccccc4)cc3)sc2c1	41.9% (active)
COc1cc(S(=O)(=O)N2CCOCC2)ccc1NC(=O)COc1ccc(N(C)S(=O)(=O)c2ccc(C)cc2)cc1	-7.22%
Cc1cccc(N=C2NC(=O)/C(=C/c3cn(C)c4ccccc34)S2)c1	3.29%
CCOP(=O)(OCC)C(Nc1cccc(C)c1)c1ccc(F)cc1 (stereo not drawn)	-1.31%
COc1ccc(-c2nc3ccccc3n2CCC(C)C)cc1OC	-2.09%
CC1(C)C2CCC1(C)C(OC(=O)c1ccc(O)cc1)C2 (stereo not drawn)	-2.8%

SMILES	max response
CC(NCC(=O)Nc1cc(Cl)cc(Cl)c1)c1ccccc1 (stereo not drawn)	-2.23%
COc1ccccc1Nc1ncnc2c1oc1ccccc12	22.8% (active)
Cc1cc(OC(=O)c2ccccc2Cl)ccc1N1C(=O)CCC1=O	43.6% (active)
O=C(NCCN1CCOCC1)c1c(F)c(F)c(F)c(F)c1F	-3.15%
Cc1ccc(NC(=O)Cn2c(=O)n(CCC(=O)NC3CCN(Cc4ccccc4)CC3)c(=O)c3ccccc32)cc1	-1.8%
CCOC(=O)/C=C/C(=O)OCC(=O)NC(c1ccccc1)c1ccccc1	19.8% (active)
Cn1cncc1COC(=O)c1ccc(Cl)cc1	5.18%
Cc1cc(OC(C)C(=O)Nc2ccc(S(=O)(=O)Nc3onc(C)c3C)cc2)cc(C)c1Cl (stereo not drawn)	-2.3%
O=C(Nn1c(SCc2ccc([N+](=O)[O-])cc2)nc2ccccc2c1=O)c1ccc(F)cc1	116% (active)
C[n+]1ccc(C(=O)NCc2ccccc2)cc1	-2.14%
O=C(NCCc1nnc2ccc(SCC(=O)N3CCOCC3)nn12)c1ccccc1	-4.07%
O=C(Nc1ccc(N2CCOCC2)cc1)c1ccc2c(c1)OCO2	36.8% (active)
Oc1ccc(Cl)cc1/C=N/c1nc2ccccc2[nH]1	23.3%
O=C(c1ccc2c(c1)OCO2)N1CCN(C(=O)c2ccco2)CC1	-3.05%
CC1(C)CC(=O)C(C2c3ccccc3S(=O)(=O)c3ccccc32)C(=O)C1	7.14%
CN1CCC(CN)(N2CCN(c3ccccc3)CC2)CC1	-3.21%
CCN(CC)c1ccc2oc(=O)c(C)nc2c1	16.6% (active)
Cc1ccc(-c2nc(CS(=O)(=O)CC(=O)NCc3ccc4c(c3)OCO4)c(C)o2)cc1	-6.73%
Cc1cccc(C(=O)N2CCCN(C(=O)c3cccc(C)c3)CC2)c1	-1.57%
Cc1cc(C)n(S(=O)(=O)c2cccc([N+](=O)[O-])c2)n1	0.92%
CCCC(=O)Nc1cccc(-c2cn3ccsc3n2)c1	27.2% (active)
CCN(CC)CCC(c1cc(OC)c(OC)c(OC)c1)c1c(OC)cc(OC)c2c(-c3ccccc3)cc(=O)oc12 (stereo not drawn)	-8.53% and -14.6%
CCOc1cc(NC(=S)NCCCN(C)C)c(OCC)cc1NC(=O)C1CC1	-1%
COc1ccc(OC)c(NC(=O)c2sc3nc(C)cc(C)c3c2N)c1	1.77%

SMILES	max response
Cc1ccc(S(=O)(=O)N(CC(=O)NCCSC2CCCCC2)c2ccccc2F)cc1	-3.31%
N=c1n(CCc2ccccc2)c2ccccc2n1Cc1ccccc1F	-8.79%
Cc1cc(-c2n[nH]c(=S)n2/N=C/c2ccco2)n[nH]1	0.979%
O=C(CCC(=O)OCc1ccc(Cl)cc1)Nc1ccccc1	-2.49%
O=C(NCCSc1ccccc1)c1ccco1	81.7% (active)
COc1ccc(Nc2nc(N)nc(CSC(=S)N3CCC(C)CC3)n2)cc1	47.2% (active)
CCCCCCOc1ccc(OC(=O)c2cccnc2)cc1	14.6%
COc1ccc2[nH]c3nc(SCC(=O)NC4CC4)nnc3c2c1	-1.61%
O=C(CCc1ccccc1)NNC(=O)COc1ccc(Cl)cc1	0.663%
CC(=O)N1CC(=O)N(CC(=O)Nc2ccc(Br)cc2)C1=S	-5.45%
O=C(c1cccs1)N(C(=O)c1cccs1)c1ccccn1	21.4% (active)
COc1cc(NC(=O)COc2ccccc2Cl)ccc1NC(=O)C(C)C	0.487%
COc1cc(OC)c(NC(=O)C2CCCN2C(=O)OCc2ccccc2)cc1Cl (stereo not drawn)	-2.36%
CCOC(=O)[C@@H]1[C@H]2COc3ccc(Br)cc3[C@H]2N2C(=O)N(c3ccc(Cl)cc3)C(=O)[C@@]12C	-3.81%
CCOc1ccc(-n2c(SCC(N)=O)nnc2-c2ccco2)cc1	-1.88%
COc1ccc(/C(C)=N/Nc2cc(C(F)(F)F)ccc2Cl)c(OC)c1	-5.52%
Cc1ccc(NC(=O)c2oc3ccccc3c2C)c([N+](=O)[O-])c1	29.7% (active)
Cc1ccc(SCc2c(C(=O)N/N=C/c3cccnc3)nnn2-c2nonc2N)cc1	2.02%
CC(C)(C)c1ccc(NC(=O)COC(=O)CCc2nc3ccccc3c(=O)[nH]2)cc1	14.2% (active)
CC(=O)Nc1ccc(S(=O)(=O)N2CCN(C(=O)c3ccccc3F)CC2)cc1	6.62%
Cc1nc2ccccc2c(=O)n1NC(=O)c1ccc(Cl)c([N+](=O)[O-])c1	-5.07%
O=C(Nc1ccccc1N1CCN(c2ccccc2)CC1)c1cccc(F)c1	-4.37%
O=C(CCC(=O)N1CCCC1)Nc1ccc([N+](=O)[O-])cc1	-2.89%
CN(Cc1ccccc1)c1nc2c(c(=O)[nH]c(=O)n2C)n1CCSc1nc2ccccc2[nH]1	0.491%

SMILES	max response
O=C(O)CC(CC(=O)N1CCOCC1)c1ccccc1 (stereo not drawn)	-2.32%
Cc1ccc(-c2c3c(=O)n(C)c(=O)n(C)c3cn2-n2cnnc2)cc1	0.742%
CC(=O)Nc1ccc(S(=O)(=O)N2CCN(c3ccc([N+](=O)[O-])c(NCCN4CCOCC4)c3)CC2)cc1	-3.02%
COC(=O)c1ccc(CSc2nncn2N)cc1	2.72%
COC(=O)c1cc(OCC(=O)NC2CCCc3ccccc32)cc(C(=O)OC)c1 (stereo not drawn)	1.41%
CC(=O)Nc1ccc(S(=O)(=O)N2CCN(CCCOc3cc(C)ccc3C)CC2)cc1	-1.97%
Cc1ccc(NC(=O)C(=O)NCC2CCN(C(=O)c3cccc([N+](=O)[O-])c3)CC2)cc1	3.94%
O=C(O)CC(c1ccccc1F)N1Cc2ccccc2C1=O (stereo not drawn)	-3.84%
CCc1ccc(N2CC(C(=O)N3CCCCCC3)CC2=O)cc1 (stereo not drawn)	15.1%
CCOc1ccc(C(=O)CCN2CCOCC2)cc1	9.26%
O=C(Nc1ccc(N2CCOCC2)c(Cl)c1)c1ccc(S(=O)(=O)N2CCOCC2)cc1	5.48%
O=C(Nn1cnnc1)c1ccc([N+](=O)[O-])cc1	-3.89%
O=C(CNC(=O)OCc1ccccc1)NC1CCCCNC1=O (stereo not drawn)	1.1%
CC(O)c1ccc(OCCN(C)c2ccccn2)cc1 (stereo not drawn)	55.9% (active)
O=C(N/N=C/c1cccc(O)c1)c1cc2c(ccc3ccccc32)o1	8.61%
CC(C)OCCCNC(=O)c1ccc(C2SCC(=O)N2Cc2ccco2)cc1 (stereo not drawn)	-3.14%
Cn1cc(S(=O)(=O)Nc2ccc(Cl)cc2Cl)c(=O)n(C)c1=O	-2.38%
COc1ccc(S(=O)(=O)c2c[nH]c(=S)[nH]c2=O)cc1Cl	-3.71%
Cc1cccc(C(=O)N2CCc3c([nH]c4ccccc34)C2CC(C)C)n1 (stereo not drawn)	26.8% (active)
Cc1ccc(NC(=O)Nc2ccc3oc(C)nc3c2)cc1	53.3% (active)
CC12COC3(C(=O)Nc4ccc(Cl)cn4)CC1CCC32C (stereo not drawn)	-1.53%
